Results reported in the OligoGym collection.

target: VN1R2; experiment: pooled miR-30 sensor sort-seq; sequence = guide strand; conditions: shRNA
Further: reference of the scale not given here.

Sequence | sensor-assay potency score (higher = more potent)
TAGTGCAGCAGTGTTCACTAGC | -0.0087
TACAAGACCAAAACGATGGAGC | -0.2
TTTTACTTTCATCTCTGCCCAC | -0.563
TTTACTTTCATCTCTGCCCACC | -1.01

target: VNN1; experiment: as above; conditions: shRNA

Sequence | sensor-assay potency score (higher = more potent)
TTCTCAGACATTTTGTAGCTTA | 0.132
TATCATAATGAAATGCTCTTGA | 0.667
TTACTGTTAAGACAGGTCCGGA | -1.14
TTGACACCTGAAATTCTCCAGG | -0.925
TAGAGGATAATATTAACCCGGA | -0.217
TTTCACTCAGCAACACCTCAGG | -0.729
TTAAATGACAGCAGAGATCTTT | 0.464
TTTGCCACAACATAGATAGAGT | -0.809
TATGGGTAGAGAGAGTCCCTGT | -0.516
TTAGCATTATTATTCTTGCTTG | -0.677
TTATTATTCTTGCTTGTGCTGT | -0.405
TTTCAAACCTGGTAGAAGCTGT | 0.475

target: VNN2; experiment: as above; conditions: shRNA

Sequence | sensor-assay potency score (higher = more potent)
TAAATGACAGCAAAGCTCCTTT | 0.246
TAAGTTATTGCTGAATTGCTGG | 0.0796
TTCTTTTTGTAACATTCTGTAG | -1.08
TAATAATATGAATATTAGCAGG | -1.34
TATACTACTGAAATAGCCCTTC | 0.854
TTTCAAATCTTGTAGAAGCAGT | -0.249
TCTTCTTTTTGTAACATTCTGT | -0.103
TTGCACTTCAGCATTGTGCAGA | -0.233
TTAGCAGGTAAGTTATTGCTGA | -0.154
TTAAATGACAGCAAAGCTCCTT | 0.199
TATTGTATTGAAAGTAGCCATT | -1.45
TTTCGGTAAGTAGCACTTCAGG | -1.26

target: VWA2; experiment: as above; conditions: shRNA

Sequence | sensor-assay potency score (higher = more potent)
AAAACCATCCTCTTGATTCTTG | -0.0709
TTGCTTACATGGACTTCCTGGA | -0.0634
TTTGTCATAGATGTGCAGCAGG | -0.376
TTTGGTTGAACAGATCCTGAGG | -0.36
TAACAGAAACATGATGTCCACT | -1.06
TTTCTTTGCTTACATGGACTTC | -1.06
TAGCCGTCCAGTCCTTCTGGAA | -1.51
TCTCACAAAGCTCTGCATCTGA | 0.327
TAGACCATCACATGCTTTGGGC | -0.664
TTTGAAAACCATCCTCTTGATT | -0.884
TTTGCTTACATGGACTTCCTGG | 0.502
TTGAAAATGAATCCAAGGGGAA | -0.607
